# Measured values as given in the supplement of paper PMC3334620.
# In all, about 33,000 sequences were measured (“E-score (-0.5 to 0.5)”: median about -0.032, highest 2% from about 0.36 on). For the sample, the highest values were picked, then their nearest neighbours and some sequences at random.
# Target: T1, Sko1 (UniProt Q02100)
# T1 sequence: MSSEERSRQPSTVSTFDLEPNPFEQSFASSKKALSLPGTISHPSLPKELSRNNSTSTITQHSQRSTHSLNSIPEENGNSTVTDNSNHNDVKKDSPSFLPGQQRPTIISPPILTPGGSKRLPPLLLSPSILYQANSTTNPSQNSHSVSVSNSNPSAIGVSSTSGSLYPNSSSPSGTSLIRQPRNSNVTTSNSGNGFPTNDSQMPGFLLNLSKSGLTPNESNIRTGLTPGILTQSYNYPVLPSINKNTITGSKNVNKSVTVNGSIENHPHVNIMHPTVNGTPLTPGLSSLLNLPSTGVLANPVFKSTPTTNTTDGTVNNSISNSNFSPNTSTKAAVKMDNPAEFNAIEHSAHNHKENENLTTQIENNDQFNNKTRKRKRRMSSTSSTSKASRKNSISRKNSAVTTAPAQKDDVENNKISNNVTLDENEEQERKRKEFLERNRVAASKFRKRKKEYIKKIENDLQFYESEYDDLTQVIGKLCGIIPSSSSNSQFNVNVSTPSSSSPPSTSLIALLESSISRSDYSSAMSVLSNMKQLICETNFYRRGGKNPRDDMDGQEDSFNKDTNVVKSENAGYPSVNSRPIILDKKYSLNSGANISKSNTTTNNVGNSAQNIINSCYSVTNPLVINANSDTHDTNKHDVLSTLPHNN
# Assay: PBM E-score (8-mer binding enrichment) (E-score (-0.5 to 0.5)); higher = stronger / more preferred TF binding
# Settings: protein concentration: 200 nM; construct: GST-full length
# Procedure: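 Universal 'all 10-mer' protein binding microarrays (Agilent AMADID 015681) probed with GST-tagged S. cerevisiae TFs (full-length or DBD) made by in vitro transcription/translation (PURExpress), about 100-200 nM. Bound TF was detected with fluorescent anti-GST. Each ungapped 8-mer (which stands for itself and its reverse complement) is scored by the PBM enrichment score (E-score), a modified Wilcoxon-Mann-Whitney statistic from -0.5 to +0.5, computed with the Universal PBM Analysis Suite. Scale: above 0.35 generally sequence-specific binding.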
row,Sequence,PBM E-score
1,AGGACGTG,0.153
2,AGACGGAA,-0.136
3,GCTCGTAA,0.231
4,AACCCACC,-0.0866
5,AATCAGGT,0.113
6,AAGTATAT,0.118
7,TACGTACA,0.477
8,AAAGATGG,-0.0167
9,CCCTGAGC,-0.145
10,CGATTACA,0.106
11,GACACGCC,0.0381
12,AAACGTCT,0.341
13,ACCACGTC,0.363
14,AGGAGGTC,-0.24
15,ACGTTGTG,0.311
16,CCCTGGAC,-0.188
17,AGTCTTAA,-0.164
18,CAGGGAAG,-0.212
19,ATGCCCGG,-0.334
20,TATGACAA,0.21
21,AACTGGTC,-0.112
22,AAGGATCC,-0.254
23,GTCTGGGA,-0.133
24,AACACGGC,-0.255
25,ACGTCTGG,0.331

row,Sequence,PBM E-score
1,ACTAGTGC,-0.13
2,CCCGTACA,-0.273
3,AAGAAGTG,-0.0945
4,CTACGGAA,0.157
5,GACTCACC,-0.118
6,ACATCAAG,0.242
7,ATCGTAAG,0.234
8,GGTCATTA,0.232
9,ATTTACGC,0.281
10,ACTTTCAA,0.0541
11,AAAGACTA,0.026
12,AACGCAAC,0.289
13,TACGTTGA,0.38
14,ACCAGAGT,-0.256
15,CACTGGGC,-0.304
16,CCACGTCG,0.168
17,GTAACTTA,0.262
18,AGACGTTC,0.125
19,AATGAGCG,0.0936
20,AAATTACT,0.196
21,ACAACGAA,0.0922
22,AGTAATTC,0.169
23,CCGTCACA,0.163
24,GCAATGAC,0.374
25,GCCCGTCA,-0.00134

row,Sequence,PBM E-score
1,CACGTACC,0.407
2,GGCATTGA,-0.104
3,AGTGGGGA,-0.201
4,AACTAACA,0.124
5,ACCTATCT,-0.0547
6,ACTACGCG,0.245
7,CCGTCAGG,-0.0861
8,ACGTAGGG,0.425
9,CGTTACGC,0.362
10,ATGTCGTC,0.365
11,GTTGCACA,0.0444
12,ACGTGTCT,0.381
13,AGGTCACC,-0.128
14,GATGACAC,0.257
15,AACAGAGG,-0.205
16,CGAGTATA,-0.0254
17,CGCGTAAA,0.311
18,ACCGTGCG,0.0174
19,CCGCGTAA,0.318
20,ACGTACCC,0.435
21,ACGGCCCA,-0.317
22,AACGTCGT,0.247
23,GTAAAAAC,0.184
24,CGTGGCGA,0.0528
25,CCCGACGC,-0.148

row,Sequence,PBM E-score
1,GGTCAGAC,-0.241
2,TCGTGAAA,0.0383
3,AACTTACA,0.0844
4,GACGGGCA,-0.145
5,ATGGACAC,0.0118
6,CTTCGTTA,0.161
7,GCCACGTA,0.421
8,GCGACGAC,-0.08
9,ATACGACG,0.234
10,AGTCACTA,0.0867
11,ATATAGAG,-0.151
12,GCGTATTA,0.333
13,GAAACGGA,0.15
14,ACGTACAA,0.414
15,ACGCACGT,0.403
16,AAGACGTG,0.291
17,GTCGTACA,0.0687
18,AAGTCCAA,0.0276
19,TCGTGACA,0.129
20,ACGCAGCC,0.0962
21,CGACGTCG,0.209
22,AACCACGA,-0.0344
23,CTCATTGA,-0.0333
24,AACCACGT,0.371
25,ACGTGTTG,0.426

row,Sequence,PBM E-score
1,AACGTAAG,0.397
2,TACGTTAA,0.413
3,GTTCGTAA,0.355
4,ATCATAAA,0.175
5,AACCGTTG,-0.00171
6,CACTTACG,0.382
7,ATCGAAGG,0.0197
8,AGGTATTC,0.0465
9,CTGAAAGA,-0.0455
10,GATGACTA,0.0669
11,AATACGGG,-0.111
12,GGAACGTA,0.289
13,AGAAACTG,0.0191
14,CCACATCA,0.175
15,GATCAGCA,-0.0416
16,ACGACGAG,0.00694
17,AACCCAGC,-0.247
18,GAGATCGA,0.0574
19,GTCGTATA,0.269
20,CACGCGTC,0.291
21,ACACGTTA,0.318
22,CAGGTATG,-0.00478
23,CAGACGCA,0.055
24,CACGTGTC,0.357
25,CGCCAGGC,-0.227

row,Sequence,PBM E-score
1,AGTCGTAT,0.0845
2,CGTCAATA,0.359
3,ACCAACTG,-0.0438
4,CCACTGTC,-0.185
5,ACGCACAA,0.262
6,ATGTCAAT,0.226
7,CACGTCTG,0.23
8,AAGTGACT,-0.0253
9,AATGCTTA,-0.1
10,GTTCGCGA,0.133
11,ATAATGGA,0.068
12,AACTCACC,-0.0504
13,AAAGACGA,0.172
14,GGTAACTA,0.0515
15,ATGTCGTA,0.424
16,GGGTCAGA,-0.219
17,CTGATCGC,-0.0786
18,AGTGAGGC,0.0161
19,CCGTAATC,0.111
20,ATATGACA,0.243
21,GACGTAGC,0.436
22,TTCATAAA,0.0982
23,GAGACTGC,-0.054
24,AACGTGAA,0.14
25,ACTACGTC,0.433

row,Sequence,PBM E-score
1,GCCGAGAC,-0.218
2,CTAACTTA,0.00938
3,AACACGAG,0.033
4,GAAAAGGA,-0.0667
5,ACGTTTCC,0.294
6,AATGACAT,0.4
7,ATTACGCA,0.47
8,CTTAAAGA,0.00637
9,TAAACGGA,-0.0437
10,CGACGCCA,0.174
11,AATTGGGT,0.12
12,AATTTCAC,-0.0415
13,AGGGTTGG,0.0955
14,ACGTCGAT,0.432
15,ACAACGGA,0.00163
16,TGCGTCCA,0.155
17,GCACGTGA,0.387
18,ACTACGTG,0.415
19,GAGATGAC,0.254
20,GACCTCGC,-0.122
21,CTAGAATC,-0.0473
22,AAACATCA,0.189
